ERG Ets-DNA blk – qHTS for Small Molecule Inhibitors of the ERG Ets/DNA interaction; fluorescence polarization, His-ERG Ets domain / labelled DNA; Potency, µM (series often up to 76.9 µM), inactives show at the top dose FP activity, negative = inhibition, usual class: inhibitors; hit rate 0.028% among 370,000; active = well fitted inhibition curve with a large enough effect in the polarisation, with a control signal flat; inconclusive = small, poorly fitted or top-dose-only effect, or effect the other way, or a change in a side signal; inactive = no such curve, though single readings can be large or run the other way; the % refers to the polarisation;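 also: polarization taken with two DNA probes labelled with fluorescein and Texas red; % of control where 0% means no effect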
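His-tagged ERG Ets domain (1 uM in the protein solution; 300mM KCl, 50mM Tris-HCl, 1mM EDTA, 1mM DTT, pH 7.5) received compound, then a probe mix of 5 nM fluorescein-DNA and 100nM Texas-615-DNA. Fluorescence polarization was read for both dyes.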
EPAC1 ag – qHTS for Agonist of cAMP-regulated guanine nucleotide exchange factor 3 (EPAC1): primary screen. hit rate 0.073% among 360,000. Rap guanine nucleotide exchange factor 3 (Homo sapiens), O95398. EPAC1 agonist qHTS, biochemical assay; response scale: 100% = response to 6.5 mM cAMP. Potency, µM (series often up to 154 µM), for inactives: at the top dose activation, usual class: activators. AID 720707, 2013; also: nearly all actives have a fitted effect of over 60% in size
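Read-out is the fluorescence drop as BODIPY-GDP leaves Rap1B (480 nm excitation, 540 nm emission), recorded every 5 minutes over 30 minutes. Reactions held 100 nM EPAC1, 250 nM Rap1B–BODIPY-GDP and 50 uM GDP, with 6.5 mM cAMP setting full activation.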
EPAC1 antagonist – qHTS for Antagonist of cAMP-regulated guanine nucleotide exchange factor 3 (EPAC1): primary screen. Rap guanine nucleotide exchange factor 3 (Homo sapiens), O95398. EPAC1 GEF assay, Rap1b-BODIPY-GDP exchange fluorescence. Potency, µM (highest dose often 115 µM), for the others: at the top dose activity change, negative = inhibition, hits mostly inhibitors. hit rate 0.14% among 360,000;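 also: plate controls were vehicle for no effect and positive control for full effect; nearly all actives have a fitted effect of over 50% in size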
EPAC2 antag – qHTS for Antagonist of cAMP-regulated guanine nucleotide exchange factor 2 (EPAC2): primary screen; Rap guanine nucleotide exchange factor 4 (Homo sapiens), Q8WZA2; EPAC2 GEF exchange of Rap1B-BODIPY-GDP, fluorescence; Potency, µM (doses to about 114 µM), for inactives: at the highest dose activity, negative = inhibition, usual class: inhibitors; hit rate 0.18% among 360,000; AID 720708, 2013; also: % is scaled to controls: 0 for no effect and ±100 for the full control effect; nearly all actives have a fitted effect of over 45% in size
Target sequence (Q8WZA2 whole entry, looked up): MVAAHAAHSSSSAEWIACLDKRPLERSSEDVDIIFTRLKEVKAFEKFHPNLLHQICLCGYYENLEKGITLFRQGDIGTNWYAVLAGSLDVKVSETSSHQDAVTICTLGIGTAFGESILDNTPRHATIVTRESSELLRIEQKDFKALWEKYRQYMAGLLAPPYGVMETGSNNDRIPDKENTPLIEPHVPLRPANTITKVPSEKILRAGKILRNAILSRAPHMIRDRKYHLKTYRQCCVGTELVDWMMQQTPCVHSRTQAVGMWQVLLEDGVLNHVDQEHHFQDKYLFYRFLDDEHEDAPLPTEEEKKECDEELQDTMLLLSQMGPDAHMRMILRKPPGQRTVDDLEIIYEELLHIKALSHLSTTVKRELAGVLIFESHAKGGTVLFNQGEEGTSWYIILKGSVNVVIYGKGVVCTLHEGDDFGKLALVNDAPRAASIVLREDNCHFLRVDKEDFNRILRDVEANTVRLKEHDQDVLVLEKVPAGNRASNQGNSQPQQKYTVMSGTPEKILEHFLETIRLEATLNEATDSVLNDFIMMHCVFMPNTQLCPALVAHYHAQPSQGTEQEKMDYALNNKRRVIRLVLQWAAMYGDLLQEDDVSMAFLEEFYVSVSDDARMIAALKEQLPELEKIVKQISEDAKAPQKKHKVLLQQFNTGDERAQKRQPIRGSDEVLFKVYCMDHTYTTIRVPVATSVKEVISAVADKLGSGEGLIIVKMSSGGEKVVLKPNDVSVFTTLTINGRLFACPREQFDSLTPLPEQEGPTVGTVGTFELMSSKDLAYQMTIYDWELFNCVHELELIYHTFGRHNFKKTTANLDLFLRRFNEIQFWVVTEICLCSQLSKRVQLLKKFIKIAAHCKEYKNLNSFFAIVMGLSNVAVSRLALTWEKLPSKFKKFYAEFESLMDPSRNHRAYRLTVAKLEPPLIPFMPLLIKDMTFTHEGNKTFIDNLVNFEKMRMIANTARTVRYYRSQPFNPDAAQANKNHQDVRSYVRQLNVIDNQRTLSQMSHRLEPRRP
RGS4 inhibitor – Inhibitors of Regulator of G Protein Signaling (RGS) 4: qHTS; Regulator of G-protein signaling 4 (Homo sapiens), P49798; AID 504845, 2011; Potency, µM (doses to about 114 µM), without a hit: top-dose activity change, negative = inhibition, most hits filed as inhibitors; Transcreener GDP fluorescence polarization, RGS4-accelerated GTP hydrolysis; hit rate 0.039% among 390,000; also: % is scaled to controls: 0 for no effect and ±100 for the full control effect; nearly all actives have a fitted effect of over 75% in size
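MLSMR compounds (23 nl, pin-transferred) preincubated 10 min at room temperature with a 500nM (2x) first reagent, then RGS4 at 900nM (2x) plus Transcreener GDP mix added; fluorescence polarization (620/688 nm) read before and after 90 min at 30 °C.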
EPAC2 ag – qHTS for Agonist of cAMP-regulated guanine nucleotide exchange factor 4 (EPAC2): primary screen. hit rate 0.079% among 360,000. Rap guanine nucleotide exchange factor 4 (Homo sapiens), Q8WZA2. Potency, µM (series often up to 154 µM), inactives show at the top dose activation, hits mostly activators. EPAC2 activation, biochemical qHTS; response scale: 100% = 6.5 mM cAMP response; also: nearly all actives have a fitted effect of over 50% in size
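EPAC2 (100 nM) mixed with Rap1B loaded with BODIPY-GDP (250 nM) plus 50 uM unlabeled GDP; compounds pinned in, 5 min RT, then read every 5 min for 30 min (ex 480, em 540 nm). Normalized to cAMP control.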
An asterisk follows results filed as active; ! = not active in a repeat; [ ] = remark or other dose. In the library only some 0.4% were active in any assay of this set; here they are far more common. Unless noted, calls follow the shape of the dose curve; as a rule, active = well fitted curve in the direction sought with a large enough effect; inconclusive = small, poorly fitted or top-dose-only effect, or another doubt; inactive = no such curve, though single readings can be large; an effect the other way counts as inactive or inconclusive. Potency is read from the fitted curve at half-maximal effect.

`COc1ccc(C(=O)c2ccccc2Cl)cc1` gave ERG Ets-DNA blk -3.6%, EPAC1 ag 7.8%, EPAC1 antagonist 9.4%, EPAC2 antag -25.7%, RGS4 inhibitor -9.9% and EPAC2 ag 16.3%.
For CCOC(=O)CC(=O)CSc1nc2ccc(C)cc2cc1C#N the results were EPAC1 ag inconclusive, EPAC1 antagonist 10.2%, EPAC2 antag 35.7%, RGS4 inhibitor -31.0% and EPAC2 ag 100µM*.
`Cc1c(O)nc(SCC(=O)Nc2ccc3c4c(cccc24)CC3)n(-c2ccccc2)c1=O` gave ERG Ets-DNA blk -19.5%, EPAC1 ag -2.6%, EPAC1 antagonist 20.7%, EPAC2 antag -7.3%, RGS4 inhibitor -21.8% and EPAC2 ag 0.0%.
For COC(=O)c1[nH]c2ccc(Br)cc2c1NC(=O)CN1CCCc2ccccc21 the results were ERG Ets-DNA blk 4.6%, EPAC1 ag -4.9%, EPAC1 antagonist -0.2%, EPAC2 antag 9.7%, RGS4 inhibitor -48.7% and EPAC2 ag 7.9%.
CCOc1cc(/C=C(\C#N)C(=O)Nc2cccc(C(=O)O)c2)ccc1OCc1ccccc1Cl was read as ERG Ets-DNA blk -1.5%, EPAC1 ag 8.5%, EPAC1 antagonist -22.0%, EPAC2 antag -26.9%, RGS4 inhibitor inconclusive and EPAC2 ag -2.5%.
`N=c1c(S(=O)(=O)c2ccc(Br)cc2)cc2c(=O)n3ccccc3nc2n1C1CCCC1` gave ERG Ets-DNA blk -6.4%, EPAC1 ag 0.7%, EPAC1 antagonist -5.9%, EPAC2 antag 79.4µM*, RGS4 inhibitor -0.1% and EPAC2 ag -0.7%.
Screening CCCn1cnc2c1c(=O)n(CCCCC(C)=O)c(=O)n2C returned EPAC1 ag 6.9%, EPAC1 antagonist 0.8%, EPAC2 antag -3.2%, RGS4 inhibitor 23.8µM*! and EPAC2 ag -3.2%.
For CCN(CC)c1nc(N)c2c(N)nc3c(c2c1C#N)CC(c1ccccc1)O3 (stereo not given) the results were ERG Ets-DNA blk -1.5%, EPAC1 ag 10.0%, EPAC1 antagonist -1.1%, EPAC2 antag -8.8%, RGS4 inhibitor -47.3% and EPAC2 ag 8.5%.
`COc1cccc2cc(C(C)N(CCCN3CCOCC3)C(=S)Nc3cccc(C)c3)oc12` (stereo not given) gave ERG Ets-DNA blk -8.1%, EPAC1 ag 8.8%, EPAC1 antagonist 56.2µM*, EPAC2 antag -8.0%, RGS4 inhibitor 10.0% and EPAC2 ag 20.7%.
Screening CCCCC#Cc1nc(NC)c2ncn([C@@H]3O[C@@H](CO)[C@H](O)[C@H]3O)c2n1 returned RGS4 inhibitor inactive.
Screening COc1cc(/C=C2/SC(=S)N(CC(=O)O)C2=O)ccc1OC(=O)c1cccs1 returned ERG Ets-DNA blk 74.4%, EPAC1 ag -8.3%, EPAC1 antagonist 79.4µM*, EPAC2 antag inconclusive, RGS4 inhibitor inconclusive and EPAC2 ag 12.2%.
For NC(=O)c1c(NC(=O)c2ccccc2)sc2c1CCN(Cc1ccccc1)C2 the results were ERG Ets-DNA blk 12.5%, EPAC1 ag 6.3%, EPAC1 antagonist 0.7%, EPAC2 antag 22.7%, RGS4 inhibitor -16.3% and EPAC2 ag 89.1µM*.
For Cc1cc(C)c2nc(NC(=O)c3cc(C)on3)sc2c1 the results were ERG Ets-DNA blk -0.6%, EPAC1 ag -3.9%, EPAC1 antagonist 7.4%, EPAC2 antag 21.1%, RGS4 inhibitor 18.6% and EPAC2 ag 5.4%.
Screening CCOC(=O)c1c(-c2ccc(Cl)cc2)csc1NC(=O)CNCc1ccco1 returned ERG Ets-DNA blk -1.5%, EPAC1 ag -2.6%, EPAC1 antagonist 2.9%, EPAC2 antag -8.9%, RGS4 inhibitor 22.9% and EPAC2 ag 14.5%.
`CC(C)(C)N1C(=O)Cc2c1nc(N)c1c(N)nc(N3CCCCC3CO)c(C#N)c21` (stereo not given) gave ERG Ets-DNA blk 12.4%, EPAC1 ag -1.0%, EPAC1 antagonist 56.2µM*, EPAC2 antag -8.0%, RGS4 inhibitor inconclusive and EPAC2 ag 4.1%.
For O=C1NC(=O)C2(N1)C(=O)c1cccc3cccc2c13 (stereo not given) the results were EPAC1 ag 112µM*, EPAC1 antagonist 40.1%, EPAC2 antag 59.4% and EPAC2 ag inconclusive.
Screening Cc1cccn2c(=O)c3cc(C(=O)NCc4ccccc4)c(=N)n(CCOCCO)c3nc12 returned ERG Ets-DNA blk 1.1% and RGS4 inhibitor 11.3%.
CCN(CC1COc2ccccc2O1)C(=O)CN1C(=O)NC(C)(c2ccccc2)C1=O (stereo not given) was read as ERG Ets-DNA blk -10.5%, EPAC1 ag -2.2%, EPAC1 antagonist 13.6%, EPAC2 antag -5.0%, RGS4 inhibitor -5.6% and EPAC2 ag 15.6%.
For CCCc1[nH]c2ccc(C(=O)OC)cc2c1CCC the results were ERG Ets-DNA blk -6.2%, EPAC1 ag -8.6%, EPAC1 antagonist -20.5%, EPAC2 antag 28.2µM*, RGS4 inhibitor -5.0% and EPAC2 ag 15.6%.
`COc1ccc(CC(=O)Nc2nc(-c3cccnc3)cs2)cc1` gave ERG Ets-DNA blk -2.2%, EPAC1 ag -9.6%, EPAC1 antagonist 12.6µM*, EPAC2 antag -3.0%, RGS4 inhibitor -0.3% and EPAC2 ag -10.2%.
Screening CCCCCCCCN1C(=O)[C@H](CC(=O)NCc2ccc(OC)c(OC)c2)C[C@@]2(C(=O)OC)CCCCC=C12 returned EPAC1 ag -24.5%, EPAC1 antagonist -27.9%, EPAC2 antag 37.7µM* and EPAC2 ag -9.6%.
Cc1cc2ccccc2n1CCNC(=O)c1ccc(Br)o1 was read as ERG Ets-DNA blk 31.6µM*, EPAC1 ag -3.4%, EPAC1 antagonist -26.5%, EPAC2 antag 36.5%, RGS4 inhibitor -24.6% and EPAC2 ag 11.9%.
`COc1cccc2cc(C(C)N(CCCN3CCOCC3)C(=S)Nc3cc(C)cc(C)c3)oc12` (stereo not given) gave ERG Ets-DNA blk 2.4%, EPAC1 ag -2.5%, EPAC1 antagonist inconclusive, EPAC2 antag -0.9%, RGS4 inhibitor -2.1% and EPAC2 ag -0.6%.
`CN1CCc2c(c3cnc4cc(Cl)ccc4c3n2C)C1` gave RGS4 inhibitor 30.3%.
Screening CC(=NNC(=O)c1ccncc1)c1ccccc1O returned ERG Ets-DNA blk -5.6%, EPAC1 ag -2.7%, EPAC1 antagonist inconclusive, EPAC2 antag -10.9%, RGS4 inhibitor -4.9% and EPAC2 ag 3.6%.
O=C(NCc1ccco1)c1cccc2c1C(=O)c1ccc(N3CCCC3)cc1S2(=O)=O was read as ERG Ets-DNA blk -1.2%, EPAC1 ag 89.1µM*, EPAC1 antagonist 12.1%, EPAC2 antag 10.8%, RGS4 inhibitor 0.9% and EPAC2 ag 56.2µM*.

Source: PubChem (National Center for Advancing Translational Sciences (NCATS))
